This note sets out measurements from PubChem BioAssay (EPA / NIEHS).

Assay [1] in a line: ACEA_ER_80hr: ACEA Biosciences xCELLigence Real-Time Cell Analysis on Estrogen Receptor Agonism for Proliferation (AID 2282667; active = hit-call score of the fitted dose curve at least 0.9, where 1 is the maximum). Conditions: T47D proliferation, impedance (xCELLigence), 80 h. In a few lines: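 Cell-growth kinetics were measured by impedance in T47D cells treated continuously with compound (top 100 uM final, 1:4 steps, 8 points). Activity at 80 h was scored as signal gain over the DMSO baseline.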

Assay [2] is described as follows: ATG_CRE_CIS: Attagene CIS-FACTORIAL HepG2 Assay for human cAMP Responsive Element (CRE) binding protein 3 (AID 2282926). Conditions: HepG2 CRE cis-reporter, Attagene multiplexed mRNA; actives raise or lower the signal. In a few lines: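 We dosed HepG2 cells bearing multiple cis-promoter reporter units for 24 h and measured reporter mRNA by RT-PCR with capillary electrophoresis detection. Bidirectional concentration-response fitting used DMSO as negative control.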

Assay [3] deals with CCAAT/enhancer-binding protein beta (Homo sapiens) (UniProt P17676). In words: ATG_C_EBP_CIS: Attagene CIS-FACTORIAL HepG2 Assay for human CCAAT/Enhancer Binding Protein (C/EBP) beta (AID 2282927). Conditions: HepG2 Attagene cis-factorial transcription factor reporter; actives raise or lower the signal. The method in brief: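 Chemical-treated HepG2 cells (24 h) bearing cis-regulated reporter constructs were processed for total RNA, then reverse transcription, PCR amplification, fluorescent primer extension and fragment analysis; gain- and loss-of-signal were fitted against DMSO.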
CCAAT/enhancer-binding protein beta (Homo sapiens), sequence (P17676 whole entry, looked up, the tested form may be a part): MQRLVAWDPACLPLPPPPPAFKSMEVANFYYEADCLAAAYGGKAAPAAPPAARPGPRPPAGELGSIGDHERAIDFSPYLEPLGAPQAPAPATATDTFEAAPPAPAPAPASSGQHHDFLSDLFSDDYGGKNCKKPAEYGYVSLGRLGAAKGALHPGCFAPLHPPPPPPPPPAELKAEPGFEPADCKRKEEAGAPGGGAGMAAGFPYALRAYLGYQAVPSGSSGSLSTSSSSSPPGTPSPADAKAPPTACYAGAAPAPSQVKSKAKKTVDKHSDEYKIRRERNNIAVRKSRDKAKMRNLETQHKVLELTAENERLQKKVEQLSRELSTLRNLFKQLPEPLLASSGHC

A short description of assay [4]: ATG_CMV_CIS: Attagene CIS-FACTORIAL HepG2 Assay for human CMV (Internal Marker) (AID 2282928).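 Note: endpoint acts as a background internal control marker rather than a target.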 The following applies: HepG2 CMV promoter reporter, transcription factor profiling; actives raise or lower the signal. The method in brief: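 CMV internal-marker background readout in transiently transfected HepG2 cells bearing cis-regulated reporter units. Reporter mRNA is measured 24 h after dosing by RT-PCR and capillary electrophoresis, with bidirectional fitting against DMSO.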

The nature of assay [5]: ATG_DR4_LXR_CIS: Attagene CIS-FACTORIAL HepG2 Assay for human Liver X Receptor (LXR), DR4 submotif (AID 2282929). The following applies: HepG2 Attagene DR4 cis-reporter, mRNA transcription; actives raise or lower the signal. The method in brief:
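Transiently transfected HepG2 liver cells; cis-regulated reporters; 24 h dosing. RT-PCR plus CE read-out of reporter mRNA. DMSO baseline, bidirectional curve fitting.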

In assay [6] the target is Aryl hydrocarbon receptor (Homo sapiens) (UniProt P35869). The assay can be described thus: ATG_Ahr_CIS: Attagene CIS-FACTORIAL HepG2 Assay for human Aryl Hydrocarbon Receptor (Ahr) (AID 2282930). The following applies: HepG2 AhR cis-factorial reporter transcription; actives raise or lower the signal. In a few lines:
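Following 24 h of chemical dosing, transfected HepG2 liver cells with cis-driven reporter units were lysed for RNA; reporter mRNA was quantified via RT-PCR and capillary electrophoresis, and responses fitted bidirectionally from DMSO.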

Assay [7] is described as follows: ATG_AP_1_CIS: Attagene CIS-FACTORIAL HepG2 Assay for human Activator Protein 1 (AP-1) (AID 2282931). Conditions: HepG2 Attagene cis-factorial AP-1 reporter mRNA; actives raise or lower the signal. The method in brief: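 We transfected HepG2 cells transiently with a set of cis-regulated reporter transcription units, dosed them for 24 h, and quantified reporter mRNA via RT-PCR and capillary electrophoresis, scoring gain or loss of signal relative to DMSO.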

Assay [8] in a line: ATG_AP_2_CIS: Attagene CIS-FACTORIAL HepG2 Assay for human Activator Protein 2 (AP-2) (AID 2282932). Conditions: HepG2 AP-2 cis-reporter, Attagene transcription factor profiling; actives raise or lower the signal. The method in brief: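 Bidirectional curve fitting against DMSO was applied to reporter mRNA signals from HepG2 cells 24 h after dosing. Cis-promoter reporter units, transiently transfected, were read by RT-PCR plus capillary electrophoresis.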

A short description of assay [9]: ATG_BRE_CIS: Attagene CIS-FACTORIAL HepG2 Assay for human Bone Morphogenetic Protein (BMP) Response Element (BRE) (AID 2282933). Conditions: HepG2 BMP response element reporter, Attagene transcription factor profiling; actives raise or lower the signal. The method in brief:
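After a 24 h chemical treatment, transiently transfected HepG2 cells were lysed for RNA; reporter transcripts were quantified by fluorescent RT-PCR and capillary electrophoresis, normalised to DMSO.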

For assay [10], the target named is Retinoic acid receptor alpha (Homo sapiens) (UniProt P10276). The assay can be described thus: ATG_DR5_RAR_CIS: Attagene CIS-FACTORIAL HepG2 Assay for human Retinoic Acid Receptor Alpha (RARE), DR5 submotif (AID 2282934). Conditions: HepG2 Attagene cis-factorial RARE DR5 reporter, mRNA; actives raise or lower the signal. In a few lines: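 Transfected HepG2 reporter cells are exposed to chemicals for 24 h. Then RNA is extracted and the DR5 element reporter transcript is measured by RT-PCR and capillary electrophoresis, with bidirectional curve fitting relative to DMSO.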
Retinoic acid receptor alpha (Homo sapiens), sequence (P10276 whole entry, looked up): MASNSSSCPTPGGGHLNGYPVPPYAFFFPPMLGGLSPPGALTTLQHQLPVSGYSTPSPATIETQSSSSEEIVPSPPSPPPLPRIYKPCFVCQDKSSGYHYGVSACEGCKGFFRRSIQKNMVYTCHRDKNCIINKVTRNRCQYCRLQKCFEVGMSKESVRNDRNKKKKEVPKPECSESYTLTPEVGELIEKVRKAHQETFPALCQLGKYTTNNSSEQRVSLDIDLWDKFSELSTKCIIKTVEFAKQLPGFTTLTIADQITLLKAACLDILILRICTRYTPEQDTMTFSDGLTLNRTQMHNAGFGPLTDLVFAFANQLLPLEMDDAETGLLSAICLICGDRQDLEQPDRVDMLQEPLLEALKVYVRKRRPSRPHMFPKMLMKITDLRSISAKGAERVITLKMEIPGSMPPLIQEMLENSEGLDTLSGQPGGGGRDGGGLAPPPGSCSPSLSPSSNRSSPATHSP

Values joined by “and” are separate entries in the source; they are usually repeats but may differ in a detail not shown here. Identical values can stand only once. Records with an inconclusive call do not appear. Active and inactive are the calls of the source. Rule for the calls, unless noted: active = hit-call score of the fitted dose curve at least 0.9, where 1 is the maximum; inactive = score below 0.9.

Aryl hydrocarbon receptor (Homo sapiens), sequence (P35869 whole entry, looked up): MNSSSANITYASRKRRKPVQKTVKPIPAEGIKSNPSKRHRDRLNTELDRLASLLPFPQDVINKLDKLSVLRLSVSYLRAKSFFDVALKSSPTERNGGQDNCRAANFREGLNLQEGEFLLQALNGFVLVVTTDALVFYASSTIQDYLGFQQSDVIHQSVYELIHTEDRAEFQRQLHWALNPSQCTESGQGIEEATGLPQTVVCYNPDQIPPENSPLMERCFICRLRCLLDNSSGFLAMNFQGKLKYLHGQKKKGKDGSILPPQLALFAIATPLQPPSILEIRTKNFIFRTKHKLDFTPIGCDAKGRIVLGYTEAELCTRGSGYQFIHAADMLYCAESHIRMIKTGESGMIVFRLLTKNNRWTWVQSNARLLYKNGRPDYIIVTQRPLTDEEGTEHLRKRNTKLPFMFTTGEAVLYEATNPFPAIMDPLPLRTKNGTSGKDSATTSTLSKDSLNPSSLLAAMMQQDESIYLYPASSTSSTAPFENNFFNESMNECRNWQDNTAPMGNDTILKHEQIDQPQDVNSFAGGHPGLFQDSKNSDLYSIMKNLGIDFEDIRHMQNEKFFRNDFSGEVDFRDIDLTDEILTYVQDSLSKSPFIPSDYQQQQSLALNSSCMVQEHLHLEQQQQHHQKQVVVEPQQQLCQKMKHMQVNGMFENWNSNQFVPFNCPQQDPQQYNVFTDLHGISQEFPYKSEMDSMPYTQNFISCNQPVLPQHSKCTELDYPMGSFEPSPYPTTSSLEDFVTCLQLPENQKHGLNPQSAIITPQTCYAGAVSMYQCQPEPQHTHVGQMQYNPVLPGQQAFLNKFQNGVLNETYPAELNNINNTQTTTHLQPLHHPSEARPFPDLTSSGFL

By AC50 is commonly meant the midpoint of the concentration-response curve, whichever way the signal moves. As for `CCCCCCOC(=O)c1ccccc1`, the outcome in assay [1], in assay [2], in assay [3], in [4], in [5] and in assay [7] was inactive. Also, the outcome in [8], in [9] and in assay [10] was inactive. The AC50 in assay [6] is 50.4 µM (active).
Take `CCO[Si](CCC(F)(F)C(F)(F)C(F)(F)C(F)(F)C(F)(F)C(F)(F)F)(OCC)OCC`: the compound was called inactive in [1], in assay [2], in [3], in assay [4], in [5] and in assay [6]. Further, the call in assay [7], in [9] and in assay [10] was inactive.
For `CCCCCCOC(=O)c1ccccc1O`, the compound was classed as inactive in [1], in assay [2], in assay [3], in assay [4], in assay [5] and in assay [6]. The call in [7], in assay [9] and in assay [10] was inactive.
For the compound `O=C(O)C(F)(F)C(F)(F)OC(F)(F)F`, the result in assay [1], in assay [3], in [5], in [6], in assay [7] and in [8] was inactive. For the same compound, the call in assay [9] and in assay [10] was inactive.
`FC(F)(F)C(F)(F)C(F)(F)C(F)(F)C(F)(F)C(F)(F)C(F)(F)C(F)(F)F`: the result in assay [1], in [3], in [4], in [5], in assay [6] and in assay [7] was inactive. Further, the outcome in assay [8], in assay [9] and in assay [10] was inactive.
Take `CCc1ccc(C(c2ccc(CC)cc2)C(Cl)Cl)cc1`: the compound was called inactive in [1], in assay [3], in assay [6], in assay [8], in assay [9] and in assay [10]. Also, the AC50 in [4] was 100 µM (active); in assay [5] it was 51 µM (active); in [7] it was 66.5 µM (active).
Consider `O=C(O)C(F)(OC(F)(F)C(F)(OC(F)(F)C(F)(OC(F)(F)C(F)(F)C(F)(F)F)C(F)(F)F)C(F)(F)F)C(F)(F)F` (centres undefined), for which the outcome in assay [1], in [3], in [5], in assay [6], in assay [7] and in [9] was inactive. Moreover, the result in assay [10] was inactive.
As for `OCC(F)(F)C(F)(F)C(F)(F)C(F)(F)C(F)(F)C(F)F`, the compound was classed as inactive in [1], in [3], in assay [5], in assay [6], in assay [7] and in assay [9]. In addition, the call in assay [10] was inactive.
For `O=C(O)C(F)(F)C(F)(F)C(F)(F)C(F)(F)C(F)(F)C(F)(F)C(F)(F)C(F)(F)Cl`, the outcome in [1], in assay [3], in assay [4], in [6], in [7] and in [9] was inactive. The call in [10] was inactive. Further, in assay [5], the AC50 is 39.1 µM (active) and 34.7 µM (active).
`CCCCCCS`: the compound was classed as inactive in assay [1], in [3], in assay [4], in assay [5], in [6] and in [7]. The compound was called inactive in [8], in [9] and in assay [10].
On to `FC(F)(F)C(F)(F)C(F)(F)CI`, for which the result in [1], in [3], in [5], in assay [6], in assay [7] and in assay [8] was inactive. For the same compound, the call in [9] and in assay [10] was inactive.
For the compound `O=S(=O)(OCC(F)F)C(F)(F)F`, the compound was called inactive in assay [1], in [3], in assay [5], in assay [6], in assay [7] and in assay [8]. Besides, the compound was classed as inactive in [9] and in assay [10].
For the compound `O=P(O)(O)OCCC(F)(F)C(F)(F)C(F)(F)C(F)(F)C(F)(F)C(F)(F)F`, the outcome in assay [1], in assay [3], in assay [4], in assay [5], in assay [6] and in assay [7] was inactive. Further, the compound was called inactive in [9] and in assay [10].
Regarding `CCCCCCCCC(F)(F)C(F)(F)C(F)(F)C(F)(F)C(F)(F)C(F)(F)F`, the compound was classed as inactive in [1], in [3], in assay [4], in assay [5], in assay [6] and in assay [7]. For the same compound, the outcome in assay [9] and in [10] was inactive.
With `O[Si](c1ccccc1)(c1ccccc1)c1ccccc1`, the result in assay [1], in [3], in [4], in [6], in assay [8] and in assay [10] was inactive. Further, the results for the AC50 in assay [5], in assay [7] and in assay [9] were 9.89 µM (active), 100 µM (active) and 32.3 µM (active), respectively.
For the compound `CC/C=C\CCOC(=O)c1ccccc1`, the outcome in assay [1], in assay [3], in [5], in assay [6], in assay [7] and in [8] was inactive. In addition, the result in assay [9] and in [10] was inactive.
Take `COC(OC(C)=O)c1ccccc1` (centres undefined): the compound was called inactive in [1], in assay [3], in [4], in assay [5], in [6] and in assay [7]. The call in assay [9] and in [10] was inactive.
Consider `CCCCC(CC)COP(=O)(O)OCC(CC)CCCC` (centres undefined), for which the result in assay [1], in assay [3], in [4], in assay [6], in assay [8] and in assay [9] was inactive. Besides, the outcome in assay [10] was inactive. The AC50 is 42 µM (active) in assay [5] and 60.6 µM (active) in assay [7].
On to `O=C(O)C(F)(F)C(F)(F)C(F)(F)C(F)(F)C(F)(F)C(F)(F)C(F)(F)C(F)(F)C(F)(F)C(F)(F)C(F)(F)C(F)(F)F`, for which the compound was classed as inactive in [1], in assay [3], in [4], in assay [5], in assay [6] and in [7]. The result in assay [9] and in [10] was inactive.
